8 compounds from PubChem BioAssay (NCI) can be followed below.

Among the test systems are HCT-15 colon; HT29 colon; SNB-75 CNS; SNB-19 CNS; U251 CNS; PC-3 prostate; SK-MEL-5 melanoma; UACC-62 melanoma; LOX IMVI melanoma; SK-MEL-28 melanoma; EKVX NSCLC; SN12C renal; UO-31 renal; TK-10 renal; ACHN renal; CAKI-1 renal; A498 renal; CCRF-CEM leukemia; MOLT-4 leukemia.
What all share (experiment): NCI-60 one-dose screen, 48 h (100 = growth as untreated, 0 = no growth, -100 = all killed)
Holding throughout (details): 10 µM unless noted

This is part of a sample that, as a whole, favours compounds with a hit. Of some 83,000 tested, about 20% had one in any assay.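 Step 1: grow cells in 96-well plates. Step 2: add test compound at a single concentration. Step 3: incubate 48 h. Step 4: record percent growth.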 Values without a mark were called inactive. The source made the active and inactive calls. Rule for the calls: active = growth percent below 10; inactive = the rest.

Consider `Cc1cc(Nc2cc(N3CCN(C)CC3)nc(Sc3ccc(NC(=O)C4CC4)cc3)n2)n[nH]1`, for which the growth was 40.2% in the assay on HCT-15 colon; 0.79% (active) in the assay with HT29 colon; 0.133% (active) with SNB-75 CNS; 46.8% in the assay with SNB-19 CNS; 30% in the assay with U251 CNS; 35.2% in the assay with PC-3 prostate. The growth with SK-MEL-5 melanoma is 9.58% (active); in the assay on UACC-62 melanoma it was 13%; with LOX IMVI melanoma it was -69.2% (active); in the assay with SK-MEL-28 melanoma it was 34.4%; in the assay with EKVX NSCLC it was 76.6%; in the assay with SN12C renal it was 33.4%. Besides, the growth in the assay on UO-31 renal is 22.3%; in the assay with TK-10 renal it was 38.8%; in the assay with ACHN renal, 42.4%; in the assay on CAKI-1 renal it was 31.8%; with A498 renal, -16% (active); in the assay with CCRF-CEM leukemia, 35.6%. The growth in the assay with MOLT-4 leukemia was 26%.
On to `CNC(=O)c1cc(COc2nnc(Nc3ccc(Cl)cc3)c3ccoc23)ccn1`, for which the growth is 70.1% in the assay with HCT-15 colon; 71% with HT29 colon; -39.3% (active) in the assay with SNB-75 CNS; 19.6% in the assay with SNB-19 CNS; 15.1% in the assay with U251 CNS; 34.5% in the assay on PC-3 prostate. For the same compound, the growth in the assay with SK-MEL-5 melanoma is -0.858% (active); in the assay with UACC-62 melanoma, 47.8%; with LOX IMVI melanoma it was 15.5%; with SK-MEL-28 melanoma, 52.5%; in the assay with EKVX NSCLC, 56.7%; in the assay with SN12C renal, 38.9%. Moreover, the growth in the assay with UO-31 renal was -3.27% (active); with TK-10 renal, 33%; in the assay on ACHN renal it was 23.4%; in the assay with CAKI-1 renal, 28.2%; in the assay with A498 renal it was 62.6%; in the assay on CCRF-CEM leukemia, 98.2%. Besides, the growth in the assay with MOLT-4 leukemia is 73.6%.
Take `CN(C)CCOC(=O)Nc1nc2ccc(Sc3ccccc3)cc2[nH]1`: the growth was 33.2% in the assay with HCT-15 colon; 1.58% (active) in the assay with HT29 colon; -10.2% (active) with SNB-75 CNS; 36.4% in the assay with SNB-19 CNS; 26.5% with U251 CNS; 28% in the assay on PC-3 prostate. Moreover, the growth in the assay with SK-MEL-5 melanoma was 19.3%; in the assay on UACC-62 melanoma it was 42.4%; in the assay with LOX IMVI melanoma it was 32.1%; in the assay with SK-MEL-28 melanoma, 63.7%; with EKVX NSCLC, 47.1%; with SN12C renal, 40.5%. Besides, the growth in the assay on UO-31 renal was 31.5%; with TK-10 renal, 49.4%; with ACHN renal, 46.2%; with CAKI-1 renal, 33.9%; in the assay with A498 renal, -3.9% (active); in the assay with CCRF-CEM leukemia, 22.4%. Besides, the growth in the assay with MOLT-4 leukemia was 41%.
As for `Nc1cc(C(F)(F)F)c(-c2cc(N3CCOCC3)nc(N3CCOCC3)n2)cn1`, the growth is -10% (active) in the assay with HCT-15 colon; -29.2% (active) in the assay with HT29 colon; -69% (active) in the assay on SNB-75 CNS; 0.838% (active) with SNB-19 CNS; -2.08% (active) with U251 CNS; -10.4% (active) with PC-3 prostate. Also, the growth was -75.5% (active) in the assay with SK-MEL-5 melanoma; -72.7% (active) in the assay on UACC-62 melanoma; -44.6% (active) in the assay on LOX IMVI melanoma; -47.5% (active) with SK-MEL-28 melanoma; -13.4% (active) with EKVX NSCLC; -3.99% (active) in the assay with SN12C renal. Also, the growth with UO-31 renal was -34.4% (active); with TK-10 renal, -35.4% (active); in the assay on ACHN renal, -8.54% (active); in the assay with CAKI-1 renal it was -25.1% (active); in the assay on A498 renal, -80.4% (active); in the assay with CCRF-CEM leukemia it was 4.63% (active). Also, the growth in the assay on MOLT-4 leukemia was -11.9% (active).
With `O=C1NC(=O)/C(=C/c2ccc3nccc(-c4ccncc4)c3c2)S1`, the growth was -19.5% (active) in the assay on HCT-15 colon; -51.4% (active) in the assay with HT29 colon; -45.9% (active) with SNB-75 CNS; -26.6% (active) in the assay with SNB-19 CNS; -74.6% (active) with U251 CNS; -24.5% (active) in the assay with PC-3 prostate. Moreover, the growth is -94.7% (active) in the assay on SK-MEL-5 melanoma; -74.2% (active) in the assay with UACC-62 melanoma; -40.8% (active) in the assay on LOX IMVI melanoma; -32.6% (active) in the assay on SK-MEL-28 melanoma; -16.9% (active) with EKVX NSCLC; -5.67% (active) with SN12C renal. For the same compound, the growth in the assay on UO-31 renal is -37.7% (active); in the assay with TK-10 renal, -68.8% (active); with ACHN renal, -21.2% (active); with CAKI-1 renal, -40.2% (active); with A498 renal, -77.1% (active); with CCRF-CEM leukemia it was 0.0384% (active). In addition, the growth in the assay on MOLT-4 leukemia was -8.29% (active).
As for `CCCCCc1ccc(C)cc1OC(=O)CCl`, the growth with HCT-15 colon is 110%; in the assay with HT29 colon, 100%; in the assay on SNB-75 CNS, 90%; in the assay on SNB-19 CNS, 105%; in the assay with U251 CNS, 101%; with PC-3 prostate, 88.4%. For the same compound, the growth was 103% in the assay with SK-MEL-5 melanoma; 113% with UACC-62 melanoma; 106% in the assay with LOX IMVI melanoma; 113% with SK-MEL-28 melanoma; 117% with EKVX NSCLC; 110% in the assay on SN12C renal. Moreover, the growth is 66.9% in the assay with UO-31 renal; 105% in the assay with TK-10 renal; 105% in the assay with ACHN renal; 91.7% in the assay on CAKI-1 renal; 105% with A498 renal; 102% with CCRF-CEM leukemia. Besides, in the assay on MOLT-4 leukemia, the growth was 102%.
For `Cc1cc(O)cc(-c2c(-c3ccnc(-c4cccnc4)c3)cnn2C)c1`, the growth was 74% in the assay on HCT-15 colon; 60.7% in the assay on HT29 colon; 16.4% in the assay on SNB-75 CNS; 96.4% with SNB-19 CNS; 69.3% with U251 CNS; 47.8% in the assay on PC-3 prostate. The growth in the assay with SK-MEL-5 melanoma was 56.5%; in the assay on UACC-62 melanoma, 62.1%; with LOX IMVI melanoma it was 61.5%; in the assay with SK-MEL-28 melanoma, 60.8%; with EKVX NSCLC it was 89.5%; with SN12C renal, 58.9%. Moreover, the growth was 36.1% in the assay with UO-31 renal; 51% in the assay with TK-10 renal; 39.5% in the assay with ACHN renal; 42.3% in the assay on CAKI-1 renal; 5.82% (active) in the assay with A498 renal; 61.7% in the assay on CCRF-CEM leukemia. Further, the growth in the assay with MOLT-4 leukemia is 54.8%.
On to `Cc1oc2c(C(=O)N/N=C\c3ccc(O)cc3O)c[nH]c2c1C`, for which the growth in the assay on HCT-15 colon is 9.44% (active); in the assay on HT29 colon, 25.6%; in the assay with SNB-75 CNS, 40.2%; in the assay on SNB-19 CNS, 35.5%; in the assay on U251 CNS, 20.2%; in the assay on PC-3 prostate it was 43.4%. Further, the growth was 23.6% in the assay on SK-MEL-5 melanoma; 2.05% (active) in the assay with UACC-62 melanoma; -7.96% (active) in the assay on LOX IMVI melanoma; 32.1% with SK-MEL-28 melanoma; 26.6% in the assay with EKVX NSCLC; 44.5% with SN12C renal. In addition, the growth in the assay with UO-31 renal is -0.347% (active); with TK-10 renal, 6.21% (active); in the assay with ACHN renal, -7.76% (active); in the assay with CAKI-1 renal, 1.53% (active); in the assay with A498 renal, 44.6%; in the assay with CCRF-CEM leukemia, 23.9%. In addition, in the assay with MOLT-4 leukemia, the growth is 8.56% (active).
